For 14 molecules, growth results are on record in PubChem BioAssay (NCI).

Molecules are shown by their SMILES. The panel holds about 83,000 compounds, 20% with a hit somewhere; the sample as a whole holds those more often.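 96-well plates, one dose, 48 hours. Percent growth reported; active if below 10.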 Unmarked numbers belong to inactive results. Activity calls are given as the source filed them.

Among the test systems are NCI-H23 lung; NCI-H226 lung; HOP-62 NSCLC; NCI-H460 lung; HOP-92 NSCLC; NCI-H522 lung; A549/ATCC NSCLC; 786-0 renal; COLO 205 colon.
Holding throughout (assay): NCI-60 one-dose screen, 48 h (100 = growth as untreated, 0 = no growth, -100 = all killed)
Holding throughout (settings): 10 µM unless noted

As for `Cc1ccc(OCCn2c(C)nn(-c3ccc(Cl)cc3)c2=O)cc1`, the growth was 94.7% in the experiment on NCI-H23 lung; 108% in the experiment on NCI-H226 lung; 103% with HOP-62 NSCLC; 106% in the experiment on NCI-H460 lung; 84.1% in the experiment with HOP-92 NSCLC; 106% with NCI-H522 lung. The growth in the experiment with A549/ATCC NSCLC is 100%; with 786-0 renal, 100%; with COLO 205 colon it was 115%.

As for `COc1cc(Br)c(OC)cc1Br`, the growth in the experiment on NCI-H23 lung is 78%; with NCI-H226 lung, 98.3%; in the experiment on HOP-62 NSCLC, 93.5%; in the experiment with NCI-H460 lung, 99.3%; in the experiment with HOP-92 NSCLC it was 96.9%; in the experiment on NCI-H522 lung, 90.4%. In addition, the results for the growth with A549/ATCC NSCLC, in the experiment with 786-0 renal and in the experiment with COLO 205 colon were 95.6%, 105% and 109%, respectively.

As for `COc1ccc(C(=O)/C=C/c2cccc([N+](=O)[O-])c2)c(OC)c1`, the growth in the experiment with NCI-H23 lung was 32.6%; in the experiment on NCI-H226 lung, 49.2%; with HOP-62 NSCLC it was 26.1%; in the experiment with NCI-H460 lung, 1.68% (active); with HOP-92 NSCLC it was 67.5%; in the experiment with NCI-H522 lung, 7.28% (active). Moreover, the growth in the experiment on A549/ATCC NSCLC is 27.6%; in the experiment with 786-0 renal it was -7.25% (active); in the experiment on COLO 205 colon, 60.2%.

Regarding `O=S(=O)(NCCCNc1cc(-c2cn(-c3ccccc3)nc2-c2cccc(O)c2)ccn1)c1cccc(F)c1`, the growth was 58.6% with NCI-H23 lung; 46.4% in the experiment with NCI-H226 lung; 66.7% in the experiment with HOP-62 NSCLC; 35.6% in the experiment on NCI-H460 lung; 26% in the experiment with HOP-92 NSCLC; 44.4% in the experiment on NCI-H522 lung. Moreover, the results for the growth in the experiment on A549/ATCC NSCLC, with 786-0 renal and in the experiment with COLO 205 colon were 37%, 13.1% and -55.9% (active), respectively.

Turning to `COc1ccc2c(c1)NC(=O)CN2c1nc(C)nc2ccccc12`, the growth in the experiment with NCI-H23 lung is 20.4%; with NCI-H226 lung, 65.8%; in the experiment on HOP-62 NSCLC it was 29.2%; with NCI-H460 lung, 2.28% (active); with HOP-92 NSCLC, -5.74% (active); in the experiment with NCI-H522 lung, -21.1% (active). Further, the growth was 21.3% in the experiment on A549/ATCC NSCLC, 19.8% in the experiment with 786-0 renal and -35% (active) in the experiment with COLO 205 colon.

Regarding `COc1ccc(/C(=N/O)c2cc(OC)c(OC)c(OC)c2)c(OC)c1N`, the growth in the experiment on NCI-H23 lung is 51.9%; with NCI-H226 lung, 80.7%; with HOP-62 NSCLC, 33.7%; in the experiment with NCI-H460 lung it was 14.5%; with HOP-92 NSCLC, 53.2%; in the experiment on NCI-H522 lung, 0.281% (active). Further, the growth with A549/ATCC NSCLC is 45.6%; in the experiment on 786-0 renal, 30.6%; with COLO 205 colon, 20.2%.

Regarding `Cc1cc(N/C=c2\sc3ncnn3c2=O)no1`, the growth was 91.6% in the experiment with NCI-H23 lung; 108% in the experiment with NCI-H226 lung; 103% in the experiment on HOP-62 NSCLC; 105% in the experiment on NCI-H460 lung; 92.2% with HOP-92 NSCLC; 90.8% with NCI-H522 lung. Also, the growth was 107% in the experiment with A549/ATCC NSCLC, 100% in the experiment on 786-0 renal and 112% with COLO 205 colon.

Take `O=C(CNC(=O)c1cccc2ccccc12)Nc1ccccc1Oc1ccccc1`: the growth in the experiment with NCI-H23 lung is 20.9%; with NCI-H226 lung it was 49.2%; in the experiment with HOP-62 NSCLC it was 24.6%; in the experiment with NCI-H460 lung it was -2.87% (active); in the experiment on HOP-92 NSCLC, -1.24% (active); in the experiment on NCI-H522 lung, -10.5% (active). The growth with A549/ATCC NSCLC was 9.48% (active); with 786-0 renal it was 16.3%; in the experiment on COLO 205 colon, -8.22% (active).

Take `COc1cc(/C=C2\CCCC3=C2N=C2SC(C)=NN2C3c2cc(OC)c(OC)c(OC)c2)cc(OC)c1OC` (stereo unspecified): the growth in the experiment with NCI-H23 lung is 23.2%; in the experiment with NCI-H226 lung it was 27.7%; with HOP-62 NSCLC it was -0.72% (active); in the experiment with NCI-H460 lung, -13.9% (active); in the experiment on HOP-92 NSCLC it was 91.9%; in the experiment with NCI-H522 lung, 81%. Moreover, the values for the growth in the experiment with A549/ATCC NSCLC, with 786-0 renal and in the experiment with COLO 205 colon were 39.9%, 34.5% and 19.2%, respectively.

Regarding `CCCCCCCCCCCCOB(OCCCCCCCCCCCC)OCCCCCCCCCCCC`, the growth in the experiment with NCI-H23 lung was 88.3%; with NCI-H226 lung, 99.3%; in the experiment on HOP-62 NSCLC, 94.5%; in the experiment with NCI-H460 lung, 109%; in the experiment with HOP-92 NSCLC, 101%; with NCI-H522 lung it was 95.2%. Also, the growth with A549/ATCC NSCLC was 97.8%; in the experiment with 786-0 renal, 120%; in the experiment on COLO 205 colon, 98.2%.

Consider `COc1ccc(C2NC3=C(CCCC3)C(C#N)(C#N)C2(C#N)C#N)cc1` (stereo unspecified), for which the growth with NCI-H23 lung is 91.4%; with NCI-H226 lung, 97%; in the experiment on HOP-62 NSCLC it was 94.6%; in the experiment on NCI-H460 lung, 97.6%; with HOP-92 NSCLC, 103%; in the experiment on NCI-H522 lung, 23.8%. Moreover, the growth with A549/ATCC NSCLC is 106%; in the experiment on 786-0 renal, 88.1%; in the experiment on COLO 205 colon it was 11.8%.

As to `O=C(Nc1cccc(Cl)c1)c1cc([N+](=O)[O-])ccc1O`, the growth is 25.8% with NCI-H23 lung; 68.2% in the experiment with NCI-H226 lung; 44.2% in the experiment with HOP-62 NSCLC; 54% in the experiment on NCI-H460 lung; 8.95% (active) with HOP-92 NSCLC; -2.45% (active) with NCI-H522 lung. The growth with A549/ATCC NSCLC is 66.9%; in the experiment with 786-0 renal it was 63.8%; in the experiment on COLO 205 colon it was 76.7%.

For `O=C(Nc1cc(C(F)(F)F)cc(C(F)(F)F)c1)Nc1ccc(OCc2nnc(-c3ccc(Cl)cc3)o2)c(F)c1`, the growth with NCI-H23 lung was -5.96% (active); with NCI-H226 lung, 6.03% (active); in the experiment with HOP-62 NSCLC, 10.3%; in the experiment on NCI-H460 lung it was 6.63% (active); with HOP-92 NSCLC, -11.9% (active); in the experiment with NCI-H522 lung, -22.8% (active). The growth is 10.5% in the experiment on A549/ATCC NSCLC, 15.1% in the experiment with 786-0 renal and -84.7% (active) with COLO 205 colon.

On to `CN1CCN(c2ccc3cc(-c4nc5ccccc5[nH]4)c(=O)oc3c2)CC1`, for which the growth with NCI-H23 lung is 74.5%; with NCI-H226 lung, 89%; in the experiment on HOP-62 NSCLC, 98%; in the experiment with NCI-H460 lung it was 92.7%; in the experiment on HOP-92 NSCLC, 58.9%; with NCI-H522 lung, 94.9%. Further, the growth was 90.3% in the experiment on A549/ATCC NSCLC, 105% in the experiment on 786-0 renal and 92.4% in the experiment with COLO 205 colon.
